The structures appear in SMILES notation. Among all 2,300 compounds or so, about 1,200 (52%) were called active. Roughly 34% stayed inconclusive and do not appear here. The set was probably picked from earlier hits. The list shows a part of the results. A number with no mark means an inactive call. Calls come from the whole dose curve; as a rule, active = well fitted inhibition curve with a large enough effect; inconclusive = small, poorly fitted or top-dose-only effect, or effect the other way; inactive = no such curve, though single readings can be large or run the other way.

The source of these data is PubChem BioAssay AID504850 (National Center for Advancing Translational Sciences (NCATS), 2011).
% is set by controls: 0 for no effect and ±100 for the full control effect; potency is the fitted concentration of half-maximal effect.

This test in a line: Confirmation screen for delayed death inhibitors of the malarial parasite plastid, 48 hour incubation. Note: nearly all actives have a fitted effect of over 65% in size. Particulars: P. falciparum-infected erythrocytes, luciferase growth; series mostly up to 28.7 µM; activity change, negative = inhibition: at the top concentration. A digest of the protocol: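 Erythrocytes infected with luciferase-expressing P. falciparum (2% hematocrit, 0.1% parasitemia) incubated with compounds 48 hours at 37 C, 5% CO2, in RPMI/Albumax. Growth inhibition scored as reduced luminescence after detection reagent.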
As for `COCCn1c(=NC(=O)/C=C/c2ccccc2)sc2cc(NC(C)=O)ccc21`, the Potency was 10 µM (active).
Same read-out and setting: as for `COc1ccccc1CNC(=O)c1ccc(-c2ccccc2Cl)o1`, the figure is 12.6 µM (active).
Still for that read-out and setting: as for `NC1=NC[C@@H](Cc2ccc(O)cc2)N1CCc1cccc(F)c1`, the figure is 10 µM (active); as for `O=C(N/N=C/c1cccn1-c1ccc([N+](=O)[O-])cc1)c1cccnc1`, 10 µM (active).
Take `COc1ccc(-c2oc3ncn(Cc4ccco4)c(=N)c3c2-c2ccc(OC)cc2)cc1`: the Potency was 7.94 µM (active).
On the same count and under the same terms, as for `OC(c1cc(-c2ccc(Cl)cc2)nc2ccccc12)C1CCCCN1` (stereo unspecified), the figure is 0.282 µM (active).
For `COc1ccccc1-n1c(=S)[nH]c2c(sc(=S)n2-c2ccc(C)cc2C)c1=O`, the Potency is 3.16 µM (active).
As to `O=C(CCl)Nc1c2c(nn1-c1ccccc1)CSC2`, the Potency is 2.51 µM (active).
Same read-out and setting: as for `COc1ccc2c(c1)c(C(=O)N/N=C/c1ccc(OC)c(OC)c1)c(C)n2C`, the figure is 10 µM (active).
Consider `COc1cc(C(=O)Nc2ccc(S(=O)(=O)Nc3cc(C)on3)cc2)cc(OC)c1OC`, for which the “activity change, negative = inhibition” value is 3.18%.
For `CCOC(=O)c1c(CS(=O)(=O)c2ccccc2)n(C)c2cc(Br)c(O)cc12`, the Potency is 12.6 µM (active).
The same measure, in the same setting: the figure for `O=C(Nc1ccc(Cl)cc1)c1ccc(CN2CCc3ccccc3C2)cc1` is 14.1 µM (active); for `O=C(c1cc(COc2cccc(C(F)(F)F)c2)on1)N1CCC(Oc2cccnc2)CC1` it is 12.6 µM (active).
As for `Oc1cccc2ccc(/C=C/c3ccccc3Br)nc12`, the Potency is 2.82 µM (active).
As for `COc1ccc(N2CCc3c(C)nc4c(OC)cc(OC)cc4c32)c(OC)c1`, the Potency was 11.2 µM (active).
Take `CCN(CC)C1=N/C(=C\c2ccc(OC)cc2)C(=O)N1c1ccccc1`: the Potency was 14.1 µM (active).
Still for that read-out and setting: the figure for `CC1CCCN(c2ccc(F)cc2N)C1` (stereo unspecified) is 14.1 µM (active).
As for `Cc1c(Cl)ccc2c(C(=O)O)cc(-c3ccccc3)nc12`, the “activity change, negative = inhibition” value is 13.9%.
In the case of `N#CCc1nc(C(c2ccccc2)c2ccccc2)no1`, the Potency was 7.94 µM (active).
As to `O=C(C1CCC1)N1CCc2cc(S(=O)(=O)NCc3ccco3)ccc21`, the “activity change, negative = inhibition” value is 22.7%.
On to `C=CCNC(=O)c1onc(CSc2ccc(Cl)cc2)c1C(=O)O`, for which the “activity change, negative = inhibition” value was 11.2%.
As to `O=S(=O)(c1cccs1)N1CCC(CO)(Cc2cccc(F)c2)CC1`, the “activity change, negative = inhibition” value was -62%.
Turning to `CSC1=NC(C)(C)C=C(/C=C/c2ccc(Cl)cc2)N1`, the Potency was 10 µM (active).
`COc1cc(Cn2nnc3ccccc32)ccc1O`: the Potency was 12.6 µM (active).
On the same count and under the same terms, as for `O=C(CSc1nnc(-c2ccco2)o1)N1c2ccccc2CCc2ccccc21`, the figure is 10 µM (active); as for `COc1cccc(NC(=O)c2ccc(CN3CCN(c4ccccc4)CC3)cc2)c1`, 15.8 µM (active).
Same read-out and setting: as for `CCc1ccc(-c2cn(C3CCCCC3)c(=S)[nH]2)cc1`, the figure is 14.1 µM (active).
Turning to `O=C(NC1CCCN(Cc2ccc(Cl)cc2)C1)c1cnc2ccccn2c1=O` (stereo unspecified), the Potency was 15.8 µM (active).
Still for that read-out and setting: the figure for `O=C(CCN1C(=O)/C(=C/c2ccccc2Cl)SC1=S)N1CCOCC1` is 15.8 µM (active).
Regarding `CC(C)N1CCC2(CC1)N=C(c1ccc3c(c1)OCO3)CC(c1cc(Cl)ccc1O)N2` (stereo unspecified), the Potency is 2.82 µM (active).
Same read-out and setting: the figure for `CCOc1ccccc1CNC(=O)CN1C(=O)CSc2ccc(S(=O)(=O)N3CCOCC3)cc21` is 10 µM (active).
On to `CC1(C)CC(=O)C=C(NC2=CC3OC(c4ccccc4)OCC3OC2=O)C1` (stereo unspecified), for which the “activity change, negative = inhibition” value is 6.44%.
On to `Cc1ccc(Nc2cc(C)nc3ccc(C)cc23)cc1`, for which the Potency is 10 µM (active).
Same read-out and setting: as for `Cc1ccc(S(=O)(=O)N(Cc2ccccc2)c2ccccc2C(=O)Nc2ccccc2C(=O)NCc2ccco2)cc1`, the figure is 2.51 µM (active).
Turning to `Cc1cc(=O)oc2c3c(cc(OCC(=O)Nc4cccnc4)c12)OC(C)(C)CC3`, the Potency was 3.98 µM (active).
On the same count and under the same terms, the figure for `Cc1ccc(S(=O)(=O)N2CCC(C(=O)Nc3ccc(S(=O)(=O)N4CCCC4)cc3)CC2)cc1C` is 14.1 µM (active).
Turning to `COc1ccc(OCCOc2ccc(S(=O)(=O)N3CCCC3)cc2C(N)=O)cc1`, the Potency is 11.2 µM (active).
Take `Cc1ccccc1-c1nc(CS(=O)CC(=O)NC(C)CCc2ccccc2)c(C)o1` (stereo unspecified): the “activity change, negative = inhibition” value was -15.9%.
With `CCOC(=O)c1c(-c2cccc(C)c2)csc1NC(=O)c1c(-c2ccccc2)noc1C`, the Potency was 11.2 µM (active).
In the case of `CCOCCCNC(=S)N1CCN(c2nc(-c3ccccc3)cs2)CC1`, the Potency was 11.2 µM (active).
Turning to `COc1ccc(CNC(=O)C[C@H]2C(=O)N(C3CCCCC3)C[C@@H]2Cc2ccccc2)cc1`, the Potency is 11.2 µM (active).
Turning to `COc1ccccc1N(Cc1ccccc1)S(=O)(=O)c1cccc(C(=O)Nc2ccccn2)c1`, the Potency was 8.91 µM (active).
As for `COc1cccc(C(=O)N/N=C(\C)CC(=O)Nc2ccc(N(C)C)cc2)c1`, the “activity change, negative = inhibition” value is -13.9%.
Take `COc1ccccc1NC(=O)Cn1cnc2sc(C(=O)Nc3ccc(OC)c(OC)c3)c(C)c2c1=O`: the Potency is 12.6 µM (active).
For `CCOC(=O)c1c(S(=O)(=O)NCC(=O)N2CCN(c3ccccc3OC)CC2)c(C)n(C)c1C`, the Potency was 12.6 µM (active).
Still for that read-out and setting: the figure for `N#Cc1ccccc1S(=O)(=O)N1CCC(C(=O)NCc2ccccc2CN2CCCC2)CC1` is 12.6 µM (active).
Still for that read-out and setting: the figure for `COc1cccc(N2CC(C(=O)Nc3nnc(SCCC4OCCO4)s3)CC2=O)c1` (stereo unspecified) is 12.6 µM (active); for `COc1ccc(Cl)cc1/C=C/c1ccc2cccc(O)c2n1` it is 6.31 µM (active).
On to `CCC1CN(C(=O)N2CCC(C(=O)NCc3cccc(OC)c3OC)CC2)c2cc(C)ccc2O1` (stereo unspecified), for which the Potency is 12.6 µM (active).
Turning to `CCOC(=O)c1c(-c2ccc(-c3ccccc3)cc2)csc1NC(=O)c1cccc(N2C(=O)CCC2=O)c1`, the Potency was 5.01 µM (active).
On to `Cc1ccc(NC(=O)CN2C(=O)S/C(=C\c3ccccn3)C2=O)cc1C`, for which the “activity change, negative = inhibition” value is -1.34%.
Take `O=C(CCl)Nc1cccc2ncccc12`: the Potency was 4.47 µM (active).
As to `CC(C)CCSc1nc(N)c(C#N)cc1C#N`, the Potency is 6.31 µM (active).
On the same count and under the same terms, the figure for `O=C(/C=C/Sc1ncn[nH]1)c1ccc(Cl)cc1` is 12.6 µM (active).
As to `CCCCNC(=O)c1onc(CSc2ccccc2C)c1C(=O)O`, the “activity change, negative = inhibition” value was 1.08%.
On the same count and under the same terms, the figure for `Cc1cc(C)c(/C=C(\C#N)C(N)=S)c(C)c1` is -25.2%.
Regarding `Cc1cccc(N2CCN(S(=O)(=O)c3ccc4c(c3)NC(=O)CO4)CC2)c1C`, the Potency is 15.8 µM (active).
`O=[N+]([O-])c1cccc(/C=C/c2nc[nH]c2[N+](=O)[O-])c1`: the Potency is 7.94 µM (active).
On the same count and under the same terms, the figure for `COc1ccc(C(c2c(C)n(C)n(-c3ccccc3)c2=O)c2c(C)n(C)n(-c3ccccc3)c2=O)cc1` is 14.1 µM (active).
On to `COC(=O)c1ccc(COc2ccccc2/C=N/O)o1`, for which the “activity change, negative = inhibition” value was -21.8%.
Still for that read-out and setting: the figure for `COC(=O)c1cc(=O)n(Cc2cccs2)c(=Nc2ccccc2)s1` is -6.3%.
In the case of `O=C(Nc1cccc(Br)c1)c1ccc2snnc2c1`, the “activity change, negative = inhibition” value was 1.09%.
With `COc1cc(/C=N/NC(=S)Nc2cccc(S(=O)(=O)N(C)C)c2)cc(OC)c1O`, the “activity change, negative = inhibition” value was -5.26%.
Take `C=C(C)n1c(=O)n(Cc2ccccc2C)c2ccccc21`: the Potency is 12.6 µM (active).
On the same count and under the same terms, as for `O=C(C#Cc1ccccc1)Nc1cccc(F)c1`, the figure is 7.94 µM (active); as for `COc1ccc(C#Cc2ccc3c(=O)c4ccccc4n(C)c3c2)cc1`, 10 µM (active).
With `Cc1cccc(-n2ccc(=O)c(C(=O)Nc3ccc(S(=O)(=O)N4CCOCC4)cc3)n2)c1`, the Potency was 11.2 µM (active).
Consider `COc1ccc(CNS(=O)(=O)c2ccc3c(c2)N(C(C)=O)CC(C)S3)cc1` (stereo unspecified), for which the Potency was 12.6 µM (active).
As to `COc1cccc(CN(C)Cc2cc(=O)oc3c(C)c(C)ccc23)c1`, the “activity change, negative = inhibition” value is -26.2%.
On the same count and under the same terms, as for `CCn1c(=O)cc(C(=O)OC)sc1=Nc1ccc(F)c(F)c1`, the figure is -21.8%.
For `Cc1ccc(C)c(C(=O)CN2C3=NCCCN3c3ccccc32)c1`, the Potency is 12.6 µM (active).
As to `COc1ccc(-c2cc(C(=O)N/N=C/c3sccc3C)c3ccccc3n2)c(OC)c1`, the Potency is 12.6 µM (active).
The same measure, in the same setting: the figure for `COc1cc(/C=C/C(=O)c2ccc(NS(=O)(=O)c3ccc(C)cc3)cc2)ccc1OC(F)F` is 12.6 µM (active); for `CN1C[C@@H]2C[C@H]1CN2c1cc2c(cc1F)c(=O)c(C(=O)O)cn2C1CC1` it is 3.55 µM (active).
The same measure, in the same setting: as for `CN1CC2=Cc3ccccc3OC23Oc2ccccc2C=C3C1`, the figure is 3.98 µM (active).
For `O=C(O)c1nn(CCSc2ccccc2F)c(=O)c2ccccc12`, the “activity change, negative = inhibition” value is -22.8%.
As for `COc1nc(NC(=O)c2ccc(F)cc2)nc(OC)c1-c1ccccc1`, the Potency was 12.6 µM (active).
The same measure, in the same setting: as for `CC1=NNC(=O)/C1=C\c1cn(-c2ccccc2)nc1-c1cccs1`, the figure is 8.91 µM (active); as for `CN(CCCNC(=O)c1ccc(CS(=O)c2ccc(Br)cc2)o1)Cc1ccccc1` (stereo unspecified), 8.91 µM (active).
The same measure, in the same setting: the figure for `CC[C@@H](C)C(NC(=O)OC(C)(C)C)c1cn([C@@H](Cc2ccc(O)cc2)C(=O)N2CCN(C(=O)OC(C)(C)C)CC2)nn1` (stereo partly specified) is 12.6 µM (active).
In the case of `Cc1ccc(S(=O)(=O)N(CC(=O)NCc2ccco2)c2ccccc2C)cc1`, the Potency is 12.6 µM (active).
Still for that read-out and setting: as for `O=[N+]([O-])c1c(Nc2ccccc2O)cc(Cl)c2nonc12`, the figure is 5.62 µM (active); as for `O=C(NCc1ccccn1)c1cc(-c2ccc(-c3ccccc3)cc2)nc2ccccc12`, 15.8 µM (active); as for `COc1cc(NC(=O)C2CCN(S(=O)(=O)c3ccc(N4CCCC4=O)cc3)CC2)cc(OC)c1`, 14.1 µM (active).
On to `COc1cc2c(O)c3c(c(-c4ccc5c(c4)OCO5)c2cc1OC)C(=O)OC3`, for which the Potency was 10 µM (active).
In the case of `Cc1ccc(Oc2nc3ccccn3c(=O)c2/C=C(\C#N)C(=O)NC2CCS(=O)(=O)C2)c(C)c1` (stereo unspecified), the Potency was 12.6 µM (active).
On the same count and under the same terms, the figure for `COc1cccc(NC(=O)[C@H](Cc2c[nH]c3ccccc23)NC(=O)[C@@H]2Cc3ccccc3CN2)c1` is 14.1 µM (active).
In the case of `O=C(NC1CCN(Cc2ccccc2)CC1)C1CCN(c2nnc(-n3cccc3)s2)CC1`, the Potency is 10 µM (active).
Same read-out and setting: as for `CC(C)N1CCc2c(sc(NC(=S)NC(=O)c3ccccc3)c2C#N)C1`, the figure is 10 µM (active); as for `O=C1/C(=C/c2ccccc2F)SC(=S)N1CC(=O)N1CCCCC1c1cccnc1` (stereo unspecified), 14.1 µM (active).
Still for that read-out and setting: as for `O=C(CN1C2=NCCCN2c2ccccc21)c1ccc2c(c1)OCO2`, the figure is 11.2 µM (active).
